The panel holds about 83,000 compounds, 20% with a hit somewhere; the sample as a whole holds those more often.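 In brief: 96-well plates, 48 h treatment, single concentration, percent growth endpoint.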 The source made the active and inactive calls. Rule for the calls: active = growth percent below 10; inactive = the rest.

This assay has as its system HL-60(TB) leukemia. As to the kind of experiment: NCI-60 one-dose screen, 48 h (100 = growth as untreated, 0 = no growth, -100 = all killed). Conditions: 10 µM unless noted.
`Cc1c(Cn2cc(COc3ccc(Br)cc3)nn2)c(C)c(Cn2cc(COc3ccc(Br)cc3)nn2)c(C)c1Cn1cc(COc2ccc(Br)cc2)nn1`: the growth was 89.8% (inactive).
On to `O=c1[nH]c(=O)c2cc(Cl)cc(Cl)c2[nH]1`, for which the growth is 100% (inactive).
Turning to `Nc1nnc(C(=O)c2cnc3n(c2=O)CCCCC3)s1`, the growth is 110% (inactive).
As for `COc1ccc2nc3cc(Cl)ccc3c(Nc3ccc(N(C)C)cc3)c2c1`, the growth was 90% (inactive).
Under `COc1cc(/C=C2\CN(S(=O)(=O)c3ccccc3)C/C(=C\c3cc(CN4CCCC4)c(O)c(OC)c3)C2=O)cc(CN2CCCC2)c1O` stands -14.8% (active); under `Clc1ccc(CCC(Cn2ccnc2)Sc2c(Cl)cccc2Cl)cc1` (stereo not given), 2.26% (active).
Under `O=C1OC[C@H]2[C@H](c3ccc(O)c(O)c3)c3cc(O)c(O)cc3C[C@H]12` stands 217% (inactive); under `COc1ccc(/C=C/c2nc(Nc3cccc(NC(C)=O)c3)c3ccccc3n2)cc1`, 78.5% (inactive).
Under `CC(=O)[C@@H]1CC[C@]2(C(=O)n3ccnc3)CC[C@]3(C)[C@H](CC[C@@H]4[C@@]5(C)Cc6c([nH]c7ccccc67)C(C)(C)[C@@H]5CC[C@]43C)[C@@H]12` stands 90.9% (inactive); under `CC(=O)O[C@H]1[C@H](CC#CC#CC[C@@H]2C[C@]3(C)[C@H]4CC=C5[C@H]6[C@@H](C)[C@H](C)CC[C@]6(C(=O)NCCCCCCCCN)CC[C@@]5(C)[C@]4(C)CC[C@H]3C(C)(C)[C@H]2OC(C)=O)C[C@]2(C)[C@H]3CC=C4[C@H]5[C@@H](C)[C@H](C)CC[C@]5(C(=O)NCCCCCCCCN)CC[C@@]4(C)[C@]3(C)CC[C@H]2C1(C)C`, 104% (inactive); under `O=C(/C(=C/c1ccccc1)CN1CCCCC1)c1ccccc1`, -16.4% (active).
Take `Oc1cc(/C=C/c2nc(N3CCOCC3)c3cc(Cl)c(Cl)cc3n2)cc(O)c1O`: the growth was 99.4% (inactive).
Consider `CCCCn1c(-c2ccc(C(=O)O/N=C(\N)c3ccc4ccccc4c3)cc2)nc(-c2ccccc2)c1-c1ccccc1`, for which the growth was 23.8% (inactive).
Under `Cc1nc2sc(C(=O)Nc3cccc4ccccc34)c(N)c2cc1C(=O)/C=C/c1ccccc1` stands 4.48% (active); under `Cn1c(/C(C#N)=C/c2ccc3ccccc3c2)cc2ccccc21`, -6.93% (active); under `Clc1ccc2c(NCCNc3nc(Cl)nc4ccccc34)ccnc2c1`, -67% (active).
In the case of `COc1cccc(-c2nc3sccn3c2-c2ccnc(NCCNC(=O)Nc3cccc(C(F)(F)F)c3)n2)c1`, the growth is 62.8% (inactive).
Under `CCOC(=O)C1=C(CSC(=S)N(C2CCCCC2)C2CCCCC2)N(C)C(=O)NC1c1ccccc1` (stereo not given) stands 15.3% (inactive).
For `CCOC(=O)c1c(-c2ccc(Cl)cc2)c(C#N)c(=O)n(-c2ccccc2CC)c1N` the value was 144% (inactive); for `CNC(=S)NNC(=O)C1CC1`, 73.3% (inactive).
As for `COc1cc(/C=C/C(=O)C(=Cc2ccc(F)c(F)c2)C(=O)/C=C/c2ccc(O)c(OC)c2)ccc1O`, the growth was 16.6% (inactive).
As for `NNC(=O)c1ccc(-n2nc(-c3ccccc3)c3ccccc32)cc1`, the growth was 93% (inactive).
For `CCOC(=O)C1=C(C)NC(=O)NC1c1ccc(OCC(=O)N/N=C/c2ccc(Cl)cc2)cc1` (stereo not given) the value was 98.3% (inactive).
Under `Cn1c(COC(=O)NCCc2ccccn2)nc2c(N3CCOCC3)nc(Cl)nc21` stands -36.9% (active); under `O=C(CSc1nnc(-c2ccccc2)o1)Nc1ccc(C(=O)/C=C/c2ccccc2)cc1`, 71% (inactive); under `c1ccc(-c2cn3c(ccc4ccccc43)n2)cc1`, 24.4% (inactive).
Under `CN1CCN(CCCNc2nccc(-c3c(-c4ccc(F)c(O)c4)nc4sccn34)n2)S1(=O)=O` stands 78.3% (inactive).
Regarding `Nc1nsc(C(=O)c2ccc(O)cc2)n1`, the growth was 92.4% (inactive).
For `O=C(N/N=C/c1cc2ccccc2c2ccccc12)c1cc(O)c(O)c(O)c1` the value was 39.9% (inactive); for `COC(=O)[C@H]1CCCN1C(=O)[C@H]1CCCN1C(=O)[C@@H](Cc1c[nH]c2ccccc12)NC(=S)Nc1cc(C(F)(F)F)cc(C(F)(F)F)c1`, 31.2% (inactive); for `COc1ccc(/C=C(/C(=O)N2CCCCC2)c2cc(OC)c(OC)c(OC)c2)cc1`, -17.5% (active).
For `COc1cc(/C=C/C(=O)c2ccc(F)cc2)ccc1OCCCCOc1ccc(/C=C/C(=O)c2c(C)nc3ccccc3c2C)cc1OC` the value was 79.8% (inactive).
Under `COc1ccc(C2CC(c3cccc(Nc4ccncc4)c3)=NN2c2ccccc2)cc1` (stereo not given) stands -32.8% (active); under `CNc1nc(C)c(-c2nc(Nc3cccc(S(N)(=O)=O)c3)ncc2F)s1`, -47.9% (active); under `CCCCCCCCCCCCCCCC[N+](C)(CCO)Cc1cnc[nH]1` (stereo not given), -80.6% (active).
Regarding `O=[N+]([O-])c1cc(S(=O)(=O)OCC2CO2)ccc1Cl` (stereo not given), the growth was 80.2% (inactive).
Under `CN1C(=O)N(C)C2C1NN=c1s/c(=C\c3ccccc3)c(=O)n12` (stereo not given) stands 16.9% (inactive); under `CCN(CC)CCOC(COc1cc(C)cc(C)c1)COc1cc(C)cc(C)c1`, 20.3% (inactive); under `Nc1ccc(-c2ccc(-c3ccccc3N)c3[nH]c4ccccc4c23)cc1`, 5.47% (active).
Under `COC1=CC(=O)C(OC)=C(OC)C1=O` stands 61.4% (inactive).

The values are drawn from PubChem BioAssay (NCI).
